“And” between values parts separate entries of the source, which are not always exact repeats. Equal values may be shown once. Records with an inconclusive call do not appear. Where a call stands in place of a potency, no number is given. Some compounds were tested as several samples or in several runs, with calls that do not always agree. The source made the active and inactive calls. Unless noted, calls follow the shape of the dose curve; as a rule, active = well fitted curve in the direction sought with a large enough effect in the repeat runs; inconclusive = weak or mixed curves; inactive = no such curve, though single readings can be large; an effect the other way counts as inactive or inconclusive.
What was measured:
[1] = qHTS assay to identify small molecule antagonists of the androgen receptor (AR) signaling pathway using the MDA cell line in the presence of 0.5 nM R1881 - cell viability counter screen (AID 1259242); also: nearly all actives have a fitted effect of over 45% in size; also: potency is read from the fitted curve at half-maximal effect
Summary of the method: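 Live-cell protease activity was measured by CellTiter-Fluor fluorescence after 30 min. Before that, MDA-kb2 MMTV-luciferase cells had 16 hr at 37C without CO2, exposed to test compounds and 0.5 nM R1881 final.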

[2] = qHTS assay to identify small molecule phospholipidosis (PLD) inducers (AID 1259344; active = well fitted curve in the direction sought with a large enough effect; an effect the other way counts as inactive or inconclusive)
Summary of the method: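 Phospholipid accumulation was scored by imaging: fixed, Hoechst-counterstained HepG2 cells stained with LipidTOX Red after 24 h compound exposure at 37 C. Read-outs were pit count and pit intensity per well or per cell, with amiodarone and DMSO controls.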

[3] = qHTS assay to identify small molecule HDAC inhibitors (AID 1259364); also: top concentration of the series differs between compounds; nearly all actives have a fitted effect of over 45% in size
Summary of the method: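 Luminescence read after 30 min room-temperature HDAC-Glo incubation measures cellular class I/II HDAC activity. Compounds were applied for 2 hr at 37 C to HCT-116 wild-type cells seeded the day before.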

[4] = qHTS assay to identify small molecule HDAC inhibitors - cell viability counter screen (AID 1259365); also: series mostly up to about 92 µM; nearly all actives have a fitted effect of over 50% in size
Summary of the method: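 After overnight seeding at 1,500 cells per well, wild-type HCT-116 cultures took up compounds in DMSO for 2hr at 37 C. Viable cell content came from luminescence with CellTiter-Glo.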

[5] = qHTS assay to identify small molecule agonists of the sonic hedgehog signaling (Shh) pathway (AID 1259368; calls by dose curve;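 also: NIH/3T3-derived 3T3Gli1-Luc cells carrying a stable Gli1-driven firefly luciferase reporter; series mostly up to about 92 µM; nearly all actives have a fitted effect of over 15% in size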)
Summary of the method: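 Luminescence was read after 30 min at room temperature with luciferase reagent. Before that, 3T3Gli1-Luc cells (NIH/3T3 clone, stable Gli1-Luc reporter; 2,000/well) were exposed to compounds for 24 hr at 37C, 5% CO2, compounds being added 4 hr post-plating.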

[6] = qHTS assay to identify small molecule antagonists of the sonic hedgehog signaling (Shh) pathway (AID 1259369; calls by dose curve; also: nearly all actives have a fitted effect of over 45% in size; also: potency is read from the fitted curve at half-maximal effect)
Summary of the method: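 Antagonist mode: compound added to 3T3 Gli1-Luc cells followed by conditioned-medium stimulation, 24 h at 37 C, 5% CO2. Inhibition taken as loss of Gli1-driven luciferase luminescence.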

[7] = qHTS assay to identify small molecule agonists of the estrogen receptor beta (ER-beta) signaling pathway - cell viability counter screen (AID 1259380); also: nearly all actives have a fitted effect of over 30% in size; also: potency is read from the fitted curve at half-maximal effect
Summary of the method: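 Cell viability counter screen: CellTiter-Glo luminescence (30 min, room temperature) measured in the same wells as the beta-lactamase readout, after 16 hr compound exposure at 37C of ER-beta-bla HEK293T cells in 2% charcoal-stripped FBS medium.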

[8] = qHTS assay to identify small molecule antagonists of the estrogen receptor beta (ER-beta) signaling pathway - cell viability counter screen (AID 1259382); also: nearly all actives have a fitted effect of over 55% in size; also: potency is read from the fitted curve at half-maximal effect
Summary of the method: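 Cytotoxicity was measured in the same wells by CellTiter-Glo luminescence after 30 min at room temperature. Cells were ER-beta-bla HEK293T in charcoal-stripped serum, given compound together with 1 nM E2 and incubated 16 h at 37C.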

[9] = biological target: Estrogen receptor (Homo sapiens) (UniProt P03372); test: qHTS assay to identify small molecule agonists of the estrogen receptor alpha (ER-alpha) signaling pathway in the presence of an antagonist (AID 1259383; calls by dose curve; also: top concentration of the series differs between compounds; nearly all actives have a fitted effect of over 15% in size)
Estrogen receptor (Homo sapiens), sequence (P03372 whole entry, looked up): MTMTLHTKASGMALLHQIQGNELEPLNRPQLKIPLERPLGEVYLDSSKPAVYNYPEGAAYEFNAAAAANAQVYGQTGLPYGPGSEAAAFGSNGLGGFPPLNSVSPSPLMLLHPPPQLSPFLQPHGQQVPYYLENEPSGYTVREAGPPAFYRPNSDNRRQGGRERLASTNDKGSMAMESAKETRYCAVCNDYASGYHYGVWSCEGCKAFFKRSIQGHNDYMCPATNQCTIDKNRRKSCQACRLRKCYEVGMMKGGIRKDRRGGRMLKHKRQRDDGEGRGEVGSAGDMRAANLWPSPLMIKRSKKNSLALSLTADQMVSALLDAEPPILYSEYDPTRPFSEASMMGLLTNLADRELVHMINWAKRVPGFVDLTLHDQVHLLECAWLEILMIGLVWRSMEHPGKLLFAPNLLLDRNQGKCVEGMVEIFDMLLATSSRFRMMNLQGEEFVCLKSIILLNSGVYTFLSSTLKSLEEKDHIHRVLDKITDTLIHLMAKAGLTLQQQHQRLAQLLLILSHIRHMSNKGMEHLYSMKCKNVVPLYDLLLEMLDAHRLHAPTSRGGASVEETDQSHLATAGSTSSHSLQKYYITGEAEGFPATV
Summary of the method: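 Agonist-mode confirmation run in the presence of 10.0nM (final) ICI-182,780 antagonist. The reporter was ERE-driven luciferase in VM7Luc4E2 cells, grown in charcoal-stripped serum. Cells were exposed to 15-concentration compound series for 22hr, then ONE-Glo luminescence was read.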

[10] = qHTS assay to identify small molecule agonists or antagonists of the thyroid stimulating hormone receptor (TSHR) signaling pathway - wild type cell line counter screen (AID 1259384; calls by dose curve; also: potency is read from the fitted curve at half-maximal effect)
Summary of the method: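 Counter screen in untransfected Hek293: compounds (15-point titration, triplicate) plus phosphodiesterase inhibitor Ro20-1724 added after 18 h plating; 30 min RT. Intracellular cAMP via competitive d2/cryptate immunoassay, 1 h incubation.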

[11] = biological target: Thyrotropin receptor (Homo sapiens) (UniProt P16473); test: qHTS assay to identify small molecule antagonists of the thyroid stimulating hormone receptor (TSHR) signaling pathway (AID 1259385; calls by dose curve; also: nearly all actives have a fitted effect of over 20% in size; also: potency is read from the fitted curve at half-maximal effect)
Thyrotropin receptor (Homo sapiens), sequence (P16473 whole entry, looked up): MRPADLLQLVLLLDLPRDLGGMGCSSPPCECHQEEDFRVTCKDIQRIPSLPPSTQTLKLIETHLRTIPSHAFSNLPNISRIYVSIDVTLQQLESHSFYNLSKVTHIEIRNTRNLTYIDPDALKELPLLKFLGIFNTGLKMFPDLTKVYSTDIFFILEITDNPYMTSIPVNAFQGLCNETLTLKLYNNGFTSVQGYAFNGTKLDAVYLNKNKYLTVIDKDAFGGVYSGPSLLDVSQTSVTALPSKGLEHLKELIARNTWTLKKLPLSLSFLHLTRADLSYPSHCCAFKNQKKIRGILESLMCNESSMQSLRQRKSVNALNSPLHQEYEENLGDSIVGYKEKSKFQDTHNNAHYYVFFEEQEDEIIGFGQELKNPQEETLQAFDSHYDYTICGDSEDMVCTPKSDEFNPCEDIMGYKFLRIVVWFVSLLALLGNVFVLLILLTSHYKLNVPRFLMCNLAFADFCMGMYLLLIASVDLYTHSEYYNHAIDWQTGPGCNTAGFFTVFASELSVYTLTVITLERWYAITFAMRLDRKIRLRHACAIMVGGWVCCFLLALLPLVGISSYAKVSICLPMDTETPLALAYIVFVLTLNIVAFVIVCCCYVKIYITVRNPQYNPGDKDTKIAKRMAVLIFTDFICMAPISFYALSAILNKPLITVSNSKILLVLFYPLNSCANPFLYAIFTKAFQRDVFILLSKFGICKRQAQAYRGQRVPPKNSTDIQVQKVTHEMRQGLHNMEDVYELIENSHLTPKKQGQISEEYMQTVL
Summary of the method: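 Antagonist mode: compound-treated TSHR-expressing HEK293 cells were stimulated with 1.5 ng/mL TSH (final) in presence of Ro20-1724 for 30 min at RT. HTRF cAMP detection after 1 h; each compound tested at 15 concentrations, triplicate.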

[12] = qHTS assay to identify small molecule agonists of the sonic hedgehog signaling (Shh) pathway - cell viability counter screen (AID 1259366); also: nearly all actives have a fitted effect of over 50% in size
Summary of the method: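 Same-well cytotoxicity read. Gli1-Luc reporter 3T3 cells; compounds 24hr, 37C/5% CO2; CellTiter-Fluor fluorescence.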

[13] = qHTS assay to identify small molecule agonists of the androgen receptor (AR) signaling pathway in the presence of an antagonist - cell viability counter screen (AID 1259379); also: nearly all actives have a fitted effect of over 25% in size; also: potency is read from the fitted curve at half-maximal effect
Summary of the method: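 Cytotoxicity counter-screen run in the same wells as the nilutamide-challenged (3.0 µM final) AR agonist assay in MDA-kb2 cells. Compounds tested at 15 concentrations for 16 h, 37 °C without CO2; CellTiter-Fluor fluorescence read.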

[14] = qHTS assay to identify small molecule agonists of the estrogen receptor alpha (ER-alpha) signaling pathway in the presence of an antagonist - cell viability counter screen (AID 1259386); also: nearly all actives have a fitted effect of over 30% in size; also: potency is read from the fitted curve at half-maximal effect
Summary of the method: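 Compounds tested at 15 concentrations for 22 h at 37C alongside 10.0nM (final) ICI-182,780 antagonist, in VM7Luc4E2 cells grown in phenol red-free, charcoal-stripped medium. Viability read by CellTiter-Fluor fluorescence after 1 h reagent incubation.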

[15] = biological target: Estrogen receptor beta (Homo sapiens) (UniProt Q92731); test: qHTS assay to identify small molecule agonists of the estrogen receptor beta (ER-beta) signaling pathway (AID 1259377; active = well fitted activation curve with a large enough effect in the signal ratio in the repeat runs, not every such curve was filed as active; the % refers to the signal ratio)
Estrogen receptor beta (Homo sapiens), sequence (Q92731 whole entry, looked up): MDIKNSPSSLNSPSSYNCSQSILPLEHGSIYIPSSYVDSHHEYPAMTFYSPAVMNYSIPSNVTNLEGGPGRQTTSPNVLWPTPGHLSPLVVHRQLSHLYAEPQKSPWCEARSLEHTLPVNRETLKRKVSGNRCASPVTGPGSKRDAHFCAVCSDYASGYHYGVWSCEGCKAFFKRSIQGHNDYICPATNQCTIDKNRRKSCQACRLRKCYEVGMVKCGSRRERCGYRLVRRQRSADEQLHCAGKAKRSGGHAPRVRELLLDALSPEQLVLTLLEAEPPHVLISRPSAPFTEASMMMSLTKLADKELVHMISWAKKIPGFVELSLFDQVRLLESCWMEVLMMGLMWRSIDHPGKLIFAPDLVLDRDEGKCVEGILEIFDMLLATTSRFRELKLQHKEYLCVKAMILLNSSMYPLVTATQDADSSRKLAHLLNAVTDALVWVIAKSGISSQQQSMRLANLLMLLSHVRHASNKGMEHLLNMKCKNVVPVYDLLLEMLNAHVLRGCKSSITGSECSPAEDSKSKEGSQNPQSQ
Summary of the method: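 Read-out: beta-lactamase FRET fluorescence. Cell line: ER-beta-UAS-bla HEK293T in 2% charcoal-stripped FBS. Exposure: 16 hr at 37C. Substrate step: 2 h at room temperature.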

[16] = biological target: Estrogen receptor beta (Homo sapiens) (UniProt Q92731); test: qHTS assay to identify small molecule antagonists of the estrogen receptor beta (ER-beta) signaling pathway (AID 1259378; active = well fitted inhibition curve with a large enough effect in the signal ratio in the repeat runs, not every such curve was filed as active; the % refers to the signal ratio)
Summary of the method: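 Antagonist mode: compounds added to beta-lactamase reporter HEK293T ER-beta-UAS cells stimulated with E2 (1nM final), 16 hr at 37C. LiveBLAzer B/G FRET substrate, 2 hours room temperature, fluorescence read-out.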

[17] = biological target: Estrogen receptor (Homo sapiens) (UniProt P03372); test: qHTS assay to identify small molecule antagonists of the estrogen receptor alpha (ER-alpha) signaling pathway using the BG1 cell line in the presence of 0.1 nM 17-beta-estradiol (AID 1259244); also: nearly all actives have a fitted effect of over 50% in size
Summary of the method: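 Luciferase luminescence (ONE-Glo, 30 min at room temperature) was read after 22 hr at 37C exposure to compounds plus 17beta-estradiol at 0.1 nM final. Cells were VM7Luc4E2 with endogenous ER-alpha and an ERE-driven luciferase, pre-cultured 5 days in hormone-depleted medium.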

[18] = qHTS assay to identify small molecule antagonists of the sonic hedgehog signaling (Shh) pathway - cell viability counter screen (AID 1259367); also: nearly all actives have a fitted effect of over 55% in size
Summary of the method: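 Viability was read by CellTiter-Fluor fluorescence in the same wells, reagent added 23 hr into compound treatment and incubated 1 hr at 37C. The 3T3 Gli1-Luc reporter cells (2,000/well) received conditioned medium after compound and ran 24 hr.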

Row | Compound | Potency [1] | Potency [2] | Potency [3] | Potency [4] | outcome [5] | Potency [6] | Potency [7] | Potency [8] | Potency [9] | Potency [10] | Potency [11] | PLD induction [2] | Potency [12] | Potency [13] | Potency [14] | Potency [15] | Potency [16] | Potency [17] | Potency [18]
1 | C=C1CC[C@H](O)C/C1=C\C=C1/CCC[C@]2(C)[C@@H]([C@H](C)CCCC(C)C)CC[C@@H]12 | inactive | inactive | inactive | inactive | inactive | 17.1 µM (active) | 42.9 µM (active) | 30.4 µM (active) | inactive | inactive | inactive | – | – | – | – | – | – | – | –
2 | Oc1ccccc1 | inactive | – | inactive | inactive | inactive | inactive | inactive | inactive | – | inactive | inactive | 0.811% [at 7.66 µM] (inactive) | inactive | inactive | inactive | – | – | – | –
3 | CC(C)NCC(O)c1ccc(O)c(O)c1 (stereo not given) | inactive | inactive | inactive | inactive | inactive | inactive | inactive | inactive | – | 4.98 nM (active) and 5.87 nM (active) and 5.7 nM (active) | inactive | – | inactive | inactive | 54.5 µM (active) | inactive | inactive | – | –
4 | O=C1O[C@H]([C@@H](O)CO)C(O)=C1O | inactive | inactive | inactive | inactive | inactive | inactive | inactive | inactive | – | inactive | inactive | – | inactive | inactive | inactive | – | – | – | –
5 | CN1[C@@H]2CC(OC(=O)[C@H](CO)c3ccccc3)C[C@H]1[C@@H]1O[C@@H]12 (stereo not given in full) | inactive | inactive | inactive | – | inactive | inactive | inactive | – | inactive | inactive | inactive | – | inactive | inactive | inactive | – | – | inactive | –
6 | Cc1cc(=O)oc2cc(O)ccc12 | inactive | inactive | inactive | – | inactive | 15.4 µM (active) and 17.2 µM (active) and inactive | inactive | – | inactive | inactive | inactive | – | – | inactive | inactive | – | – | inactive | inactive
7 | O=C1NS(=O)(=O)c2ccccc21 | inactive | inactive | inactive | inactive | inactive | inactive | inactive | – | – | inactive | inactive | – | inactive | inactive | inactive | – | – | – | inactive
8 | CC(=O)CC(c1ccccc1)c1c(O)c2ccccc2oc1=O (stereo not given) | inactive | inactive | inactive | inactive | inactive | 27.4 µM (active) and inactive | inactive | – | – | – | – | – | inactive | inactive | inactive | – | – | – | –
9 | O=CC(=O)c1ccccc1 | inactive | – | inactive | – | inactive | inactive | inactive | – | inactive | inactive | – | – | inactive | inactive | inactive | inactive | inactive | inactive | inactive
10 | CC(O)(P(=O)(O)O)P(=O)(O)O | inactive | inactive | inactive | inactive | inactive | inactive | inactive | inactive | – | inactive | inactive | – | inactive | inactive | inactive | – | – | – | inactive
11 | O=C(O)CC(O)C(=O)O (stereo not given) | inactive | inactive | inactive | – | inactive | inactive | inactive | inactive | – | inactive | inactive | – | inactive | inactive | inactive | inactive | inactive | – | inactive
12 | CC(=O)Nc1c(I)c(NC(C)=O)c(I)c(C(=O)O)c1I | inactive | inactive | inactive | inactive | inactive | inactive | inactive | inactive | – | inactive | inactive | – | inactive | inactive | inactive | – | – | – | inactive
13 | COc1ccc(CN(CCN(C)C)c2ccccn2)cc1 | inactive | inactive | inactive | inactive | inactive | inactive | 50.2 µM (active) and inactive | – | – | – | – | – | inactive | inactive | inactive | – | – | – | inactive
14 | O=C1OC2(c3ccccc31)c1cc(Br)c(O)c(Br)c1Oc1c2cc(Br)c(O)c1Br | 4.93 µM (active) and 25 µM (active) and 10.6 µM (active) | inactive | inactive | – | inactive | inactive | inactive | – | inactive | – | 24.7 µM (active) and 21.1 µM (active) | – | inactive | 7.81 µM (active) and 22.3 µM (active) and 11.9 µM (active) | 11 µM (active) and 19.9 µM (active) and 10.6 µM (active) | – | – | inactive | –
15 | O=C(O)c1ccccc1 | inactive | – | inactive | – | inactive | inactive | inactive | inactive | inactive | inactive | inactive | – | inactive | inactive | inactive | – | – | inactive | inactive
16 | Nc1c2c(nc3ccccc13)CCCC2 | inactive | – | inactive | – | inactive | 8.63 µM (active) and 13.7 µM (active) | inactive | inactive | inactive | inactive | inactive | – | inactive | inactive | inactive | inactive | inactive | inactive | –
